Shown is part of a subset that was picked to be rich in hits.
Methyltransferases = Primary Screen for Target Class Profiling of Small Molecule Inhibitors of Methyltransferases. purified enzyme, MTase-Glo SAH luminescence; hits give low values. calls only at 40 µM. 25,000 compounds, 3.9% hits. AID 1745853, 2022; call rule not given here
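Each enzyme was assayed with SAM and its substrate. SAH formation detected by MTase-Glo luminescence; single-point 40 uM screen[…].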
Active calls of the source: *; i = inactive; + = active, no number; ! = not confirmed by another sample. On the % scale 0 is the no-effect control and ±100 the full control effect.

SMILES	Methyltransferases
COc1ccc(NC(=O)CSc2nnc3n(C)c(=O)c4ccc(C(=O)NC5CCCC5)cc4n23)cc1	i
CC(=O)Nc1c2n(c3ccccc13)CC(C)(C(=O)NCCC(C)C)N(Cc1ccccc1Cl)C2=O (stereo not drawn)	i
CNCCC(c1cccs1)c1ccc(O)c2ccccc12 (stereo not drawn)	+
CC(CCc1ccc(O)cc1)O[C@@H]1O[C@H](CO[C@@H]2OC(CO)[C@H](O)[C@H]2O)[C@@H](O)[C@H](O)[C@H]1O (stereo partly drawn)	i
COC1CCC12CCN(C(=O)c1ccc(C)s1)CC2 (stereo not drawn)	i
COc1ccccc1CNC(=O)C1(C)Cn2nc(-c3ccccc3)cc2C(=O)N1Cc1ccc(C)o1 (stereo not drawn)	i
CCCn1c(=O)c2ccc(C(=O)NCC(C)C)cc2n2c(=O)n(Cc3ccccc3)nc12	i
COc1cc(COC2OC(CO)C(O)C(O)C2O)cc(OC)c1O (stereo not drawn)	i
NC(=O)c1cccc2[nH]c(-c3ccc([C@H]4CCCN4)cc3F)nc12	+
COc1cccc(-c2ccc(C(=O)NCCNC(=O)Cc3ccc(F)cc3)cc2)c1	i
COC1CN(c2cccc(F)c2)C12CCN(S(=O)(=O)c1cccs1)CC2 (stereo not drawn)	i
Cc1ccc(Cc2nn3c(SCC(=O)NC4CCCCC4)nnc3[nH]c2=O)cc1	i
Cc1ccccc1N1C(=O)c2cc(C3CC3)nn2CC1(C)C(=O)NC1CCCCCC1 (stereo not drawn)	i
COCCOc1ccc2c(c1)ncn2-c1ccc2cccc(N3CCC(N)CC3)c2n1	+
COCCCN1C(=O)c2cc3c(OC)ccc(OC)c3n2CC1(C)C(=O)NC1CCCCC1 (stereo not drawn)	+
Cc1ccc(-n2cccc2CC(=O)N2CCCC2)cc1	i
Cc1cc(C)cc(NC(=O)Cn2nc3n(C(C)C)c(=O)c4ccc(C(=O)NC(C)C)cc4n3c2=O)c1	i
O=C(NC1CC1)c1nc(-c2cccnc2)c2cnccn12	i
COCCCN1C(=O)c2cc3sccc3n2CC1(C)C(=O)NC1CCCCC1 (stereo not drawn)	i
COc1cccn(CC(=O)N2CCN(c3ccccc3C#N)CC2)c1=O	i
Cc1[nH]c(=O)c(C#N)cc1-c1ccc2nccn2c1	+
Cc1cccc(NC(=O)Cn2c(=O)oc3cc(S(=O)(=O)N4CCCCC4)ccc32)c1	i
CC(C)NC(=O)c1ccc2c(=O)n(C3CC3)c3nn(CC(=O)Nc4ccccc4Cl)c(=O)n3c2c1	i
COc1ccc(OC)c(CCNC(=O)CNC(=O)C2(C)Cn3c(cc4ccccc43)C(=O)N2C)c1 (stereo not drawn)	i
COC(=O)/C=C/c1ccc(O[C@@H]2O[C@H](CO)[C@@H](O)[C@H](O)[C@H]2O)cc1	i
SMILES	Methyltransferases
CC(C)N(Cc1nccn1C)C(=O)CC(c1ccccc1)c1ccccc1F (stereo not drawn)	i
C=C[C@H]1[C@H](O[C@@H]2O[C@H](CO)[C@@H](O)[C@H](O)[C@H]2O)OC=C(C(=O)OC)[C@H]1CC(=O)O	i
CCc1c(-c2ccccc2)c(-c2ccccc2)nn1-c1ccccc1-c1cccc(OCC(=O)O)c1	+
COC(=O)C1=COC(OC2OC(CO)C(O)C(O)C2O)C2C(C)C(OC(C)=O)C(OC(=O)c3ccccc3)C12 (stereo not drawn)	i
O=C(OC[C@H]1O[C@H](O[C@]2(CO)O[C@H](CO)[C@@H](O)[C@@H]2O)[C@H](O)[C@@H](O)[C@@H]1O)c1ccccc1	i
CCCCN1C(=O)c2cc(C(=O)Nc3cccc(C)c3C)nn2CC1(C)C(=O)NC1CCCC1 (stereo not drawn)	i
CC(C)CNC(=O)c1ccc2c(=O)n(CC(C)C)c3nn(Cc4c(F)cccc4Cl)c(=O)n3c2c1	i
CC(C)Cn1c(=O)c2ccc(C(=O)NC3CCCC3)cc2n2c(SCC(N)=O)nnc12	i
CC1(C)CC[C@]2(C(=O)OC3OC(CO)C(O)C(O)C3O)CC[C@]3(C)C(=CCC4[C@@]5(C)CC[C@H](OC6OC(C(=O)O)C(O)C(OC7OC(CO)C(O)C(O)C7O)C6O)C(C)(C)C5CC[C@]43C)C2C1 (stereo partly drawn)	i
O=C(Nc1ccccc1-c1cn2c(CN3CCNCC3)csc2n1)c1cnc2ccccc2n1	+!
Cc1ccc(C)c(Cn2nc3n(C(C)C)c(=O)c4ccc(C(=O)NCC(C)C)cc4n3c2=O)c1	i
CCn1c2c(c(=O)n1Cc1ccccc1)CCN(C(=O)c1scnc1C)C2	i
O=C(NCc1ccc2c(c1)OCO2)c1sc(=S)n2c1[nH]c(=O)c1ccc(Cl)cc12	+
CCc1cc2c(cc3n2CC(C)(C(=O)NC2CCCCC2)N(c2ccc(C)cc2)C3=O)s1 (stereo not drawn)	i
Cc1c(F)cc(C(=O)NC2CC2)cc1-c1c(F)cn2c(C(C)(C)C)nnc2c1F	i
CCCn1c(=O)c2ccc(C(=O)NC3CCCC3)cc2n2c(=O)n(CC(=O)c3ccc(C)cc3)nc12	i
CN(C)CCCC1(c2ccc(F)cc2)OCc2cc(C#N)ccc21 (stereo not drawn)	+!
CC(C)c1nc(-c2ccc(NC(=O)Nc3cccc(C(F)(F)F)c3)c3ccccc23)c2c(N)nccn12	+
COc1cccc(N2C(=O)NC(=NC3CCCC3)C23CCN([S+](=O)([O-])c2cccs2)C3)c1 (stereo not drawn)	i
COc1cccc2cc(-c3nc(C4CCC(C(=O)O)CC4)n4ncnc(N)c34)[nH]c12 (stereo not drawn)	i
COc1ccc(CNC(=O)c2cc3n(n2)CC(C)(C(=O)NC2CCCC2)N(C)C3=O)cc1 (stereo not drawn)	i
O=C(N[C@@H]1CCCc2c1cnn2-c1ccc(F)cc1F)c1ccccn1	i
COc1ccc(NC(=O)Cn2nc3n(CCCOC(C)C)c(=O)c4ccccc4n3c2=O)cc1	i
COc1ccc(C(=O)N(Cc2ccccc2)S(=O)(=O)c2ccc3c(c2)n(C)c(=O)n3C)cc1	i
O=C(CCn1ccc2cc(S(=O)(=O)N3CCCCC3)ccc21)NCc1cccnc1	i
COc1ccc(-c2nnc3n2CCN([S+](=O)([O-])c2c(C)noc2C)C3)cc1	i
O=C(Cn1ccc2cc(S(=O)(=O)N3CCCC3)ccc21)NCc1cccc(F)c1	i
CNS(=O)(=O)CC1CCC(N(C)c2ncnc3[nH]ccc23)CC1 (stereo not drawn)	+

Source: PubChem BioAssay (National Center for Advancing Translational Sciences (NCATS))
